These results are taken from PubChem BioAssay (NCI).

About 79,000 compounds went through this panel and 15% of them were active in at least one assay; those are over-represented in the sample as a whole. A number with no mark means an inactive call. Active and inactive are the calls of the source. Cut-off read from the data, not from the text of the source: active = growth inhibition above about 70%; inactive = the rest.

Assay [1] in a line: NCI Yeast Anticancer Drug Screen. Data for the rad50 strain (AID 155).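 Note: 0% = growth of vehicle-only cultures of the same strain.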 Conditions: S. cerevisiae rad50 strain growth inhibition, hits give high values. A digest of the protocol: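 Relative growth inhibition (compound vs vehicle) was measured in yeast with a defined repair-gene alteration.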
Assay [2] can be described thus: NCI Yeast Anticancer Drug Screen. Data for the mec2-1 strain (AID 157). Conditions: S. cerevisiae mec2-1 strain, hits give high values. Summed up:
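Strain: mec2-1 (DNA repair/cell cycle alteration). Compound exposure, then growth measured; inhibition expressed relative to vehicle.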

Assay [3] is described as follows: NCI Yeast Anticancer Drug Screen. Data for the sgs1 mgt1 strain (AID 161).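 Note: 0% = growth of cultures given vehicle only.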 Conditions: S. cerevisiae sgs1 mgt1 strain, hits give high values. Summed up:
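Read-out: growth inhibition vs vehicle controls. Cells: mutant yeast strain deficient in DNA damage repair.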

Assay [4] is described as follows: NCI Yeast Anticancer Drug Screen. Data for the cln2 rad14 strain (AID 165).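 Note: 0% = growth equal to vehicle treated cultures.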 Particulars: S. cerevisiae cln2 rad14 strain, hits give high values. A digest of the protocol:
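Compounds are applied to the cln2 rad14 yeast strain, and growth is then compared with that of vehicle-treated cultures to give inhibition.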

A short description of assay [5]: NCI Yeast Anticancer Drug Screen. Data for the bub3 strain (AID 167). Conditions: S. cerevisiae bub3 mutant strain, hits give high values. A digest of the protocol:
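Screening used yeast with an engineered genetic alteration affecting cell cycle control. Compound-exposed cultures were compared with vehicle cultures, and reduced growth was taken as inhibition.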

Assay [6] in a line: NCI Yeast Anticancer Drug Screen. Data for the mlh1 rad18 strain (AID 175). Particulars: S. cerevisiae mlh1 rad18 strain growth inhibition, hits give high values. A digest of the protocol:
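Read-out is yeast growth inhibition, calculated against vehicle-only controls. The compound was applied to a strain engineered with DNA damage repair alterations.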

Setting [7] is: at 5.0 µM (retest, dose inferred, filed as 0.5).
Where [8] appears, read: at 50.0 µM (retest, dose inferred, filed as 5.0).

On to `CC(C)OC(=O)C1C=CCc2c(O)ccc(O)c21` (stereo not given), for which the growth inhibition was 8% in assay [1] (setting [7]); 25% in assay [1] (setting [8]); 21.2% in assay [1] (at 50.0 µM); 15% in assay [2] (setting [7]); 24% in assay [2] (setting [8]); 11.8% in assay [2] (at 50.0 µM). The growth inhibition is 12% in assay [3] (setting [7]); 44% in assay [3] (setting [8]); 61% in assay [3] (at 50.0 µM); 7% in assay [4] (setting [7]); 22% in assay [4] (setting [8]); 65.9% in assay [4] (at 50.0 µM). The growth inhibition in assay [5] (setting [7]) was 4%; in assay [5] (setting [8]) it was 24%; in assay [5] (at 50.0 µM), 52%; in assay [6] (setting [7]) it was 11%; in assay [6] (setting [8]), 35%; in assay [6] (at 50.0 µM) it was 86.2% (active).

Turning to `[N-]=[N+]=CC(=O)CCC(NC(=O)OCc1ccccc1)C(=O)OCc1ccccc1` (stereo not given), the growth inhibition in assay [1] (setting [7]) was 96% (active); in assay [1] (setting [8]), 99% (active); in assay [1] (at 50.0 µM), 91.2% (active); in assay [2] (setting [7]), 97% (active); in assay [2] (setting [8]) it was 100% (active); in assay [2] (at 50.0 µM), 93.1% (active). The growth inhibition in assay [3] (setting [7]) was 96% (active); in assay [3] (setting [8]), 99% (active); in assay [3] (at 50.0 µM) it was 90.5% (active); in assay [4] (setting [7]) it was 96% (active); in assay [4] (setting [8]), 99% (active); in assay [4] (at 50.0 µM), 90.9% (active). Moreover, the growth inhibition in assay [5] (setting [7]) was 97% (active); in assay [5] (setting [8]), 100% (active); in assay [5] (at 50.0 µM), 89% (active); in assay [6] (setting [7]) it was 97% (active); in assay [6] (setting [8]), 98% (active); in assay [6] (at 50.0 µM), 90.8% (active).

Consider `CC(=O)[C@H]1CC[C@H]2[C@@H]3CC[C@H]4C[C@@H](N5CCOCC5)CC[C@]4(C)[C@H]3CC[C@]12C`, for which the growth inhibition in assay [1] (setting [7]) was 54%; in assay [1] (setting [8]) it was 63%; in assay [1] (at 50.0 µM), 73.3% (active); in assay [2] (setting [7]), 61%; in assay [2] (setting [8]), 76% (active); in assay [2] (at 50.0 µM) it was 36.5%. Besides, the growth inhibition in assay [3] (setting [7]) was 70% (active); in assay [3] (setting [8]), 87% (active); in assay [3] (at 50.0 µM), 83.5% (active); in assay [4] (setting [7]), 52%; in assay [4] (setting [8]), 30%; in assay [4] (at 50.0 µM) it was 87.5% (active). For the same molecule, the growth inhibition is 49% in assay [5] (setting [7]); 81% (active) in assay [5] (setting [8]); 59.5% in assay [5] (at 50.0 µM); 76% (active) in assay [6] (setting [7]); 69% in assay [6] (setting [8]); 74.8% (active) in assay [6] (at 50.0 µM).

On to `CC(C)(CC#N)c1cc(CC(C)(C)c2cc(CC(C)(C)c3cc(CC(C)(C)C4(C)OCCO4)no3)no2)no1`, for which the growth inhibition in assay [1] (setting [7]) is -2%; in assay [1] (setting [8]) it was 2%; in assay [1] (at 50.0 µM), 16.8%; in assay [2] (setting [7]), -4%; in assay [2] (setting [8]), -2%; in assay [2] (at 50.0 µM) it was 2.6%. Also, the growth inhibition in assay [3] (setting [7]) is -2%; in assay [3] (setting [8]), 6%; in assay [3] (at 50.0 µM), -17.4%; in assay [4] (setting [7]), 1%; in assay [4] (setting [8]), -4%; in assay [4] (at 50.0 µM) it was 0.5%. Also, the growth inhibition is -3% in assay [5] (setting [7]); 0% in assay [5] (setting [8]); -1.9% in assay [5] (at 50.0 µM); -2% in assay [6] (setting [7]); -8% in assay [6] (setting [8]); 12.8% in assay [6] (at 50.0 µM).

With `CCc1c(C)[nH]c(-c2csc(N)n2)c1C`, the growth inhibition was -1% in assay [1] (setting [7]); 93% (active) in assay [1] (setting [8]); -4.25% in assay [1] (at 50.0 µM); 1% in assay [2] (setting [7]); 95% (active) in assay [2] (setting [8]); 83.9% (active) in assay [2] (at 50.0 µM). Moreover, the growth inhibition is -1% in assay [3] (setting [7]); 94% (active) in assay [3] (setting [8]); 2.8% in assay [3] (at 50.0 µM); 1% in assay [4] (setting [7]); 93% (active) in assay [4] (setting [8]); 31.7% in assay [4] (at 50.0 µM). The growth inhibition was 4% in assay [5] (setting [7]); 92% (active) in assay [5] (setting [8]); 67.8% in assay [5] (at 50.0 µM); 2% in assay [6] (setting [7]); 93% (active) in assay [6] (setting [8]); 56.8% in assay [6] (at 50.0 µM).

In the case of `CCCCCC(C)NCC(O)Cc1ccc(OCCCC)cc1` (stereo not given), the growth inhibition is 22% in assay [1] (setting [7]); 100% (active) in assay [1] (setting [8]); 99.5% (active) in assay [1] (at 50.0 µM); 29% in assay [2] (setting [7]); 99% (active) in assay [2] (setting [8]); 99.3% (active) in assay [2] (at 50.0 µM). Also, the growth inhibition in assay [3] (setting [7]) is 37%; in assay [3] (setting [8]), 100% (active); in assay [3] (at 50.0 µM) it was 99.3% (active); in assay [4] (setting [7]), 34%; in assay [4] (setting [8]), 100% (active); in assay [4] (at 50.0 µM), 98.9% (active). Also, the growth inhibition in assay [5] (setting [7]) is 42%; in assay [5] (setting [8]), 100% (active); in assay [5] (at 50.0 µM) it was 99.5% (active); in assay [6] (setting [7]) it was 20%; in assay [6] (setting [8]), 100% (active); in assay [6] (at 50.0 µM), 99.7% (active).

Turning to `CN(C)CCOC(=O)c1ccccc1`, the growth inhibition in assay [1] (setting [7]) was 3%; in assay [1] (setting [8]), 88% (active); in assay [1] (at 50.0 µM) it was 49.4%; in assay [2] (setting [7]), -6%; in assay [2] (setting [8]) it was 42%; in assay [2] (at 50.0 µM), 22.4%. Moreover, the growth inhibition in assay [3] (setting [7]) is -2%; in assay [3] (setting [8]), 60%; in assay [3] (at 50.0 µM), 24%; in assay [4] (setting [7]), 0%; in assay [4] (setting [8]), 81% (active); in assay [4] (at 50.0 µM), 27.1%. Besides, the growth inhibition is -7% in assay [5] (setting [7]); 71% (active) in assay [5] (setting [8]); 37.2% in assay [5] (at 50.0 µM); 2% in assay [6] (setting [7]); 78% (active) in assay [6] (setting [8]); 42.2% in assay [6] (at 50.0 µM).

Regarding `CC(=O)N1c2ccccc2Sc2c1ccc1ccccc21`, the growth inhibition in assay [1] (setting [7]) was 10%; in assay [1] (setting [8]), 94% (active); in assay [1] (at 50.0 µM), 96% (active); in assay [2] (setting [7]), 5%; in assay [2] (setting [8]), 95% (active); in assay [2] (at 50.0 µM) it was 96.8% (active). In addition, the growth inhibition was 11% in assay [3] (setting [7]); 94% (active) in assay [3] (setting [8]); 96.5% (active) in assay [3] (at 50.0 µM); 1% in assay [4] (setting [7]); 94% (active) in assay [4] (setting [8]); 95% (active) in assay [4] (at 50.0 µM). The growth inhibition in assay [5] (setting [7]) is 6%; in assay [5] (setting [8]), 93% (active); in assay [5] (at 50.0 µM), 94.3% (active); in assay [6] (setting [7]), 2%; in assay [6] (setting [8]) it was 92% (active); in assay [6] (at 50.0 µM) it was 96.7% (active).

Regarding `O=C(Nc1ccc(O)cc1O)c1ccccc1`, the growth inhibition in assay [1] (setting [7]) is 2%; in assay [1] (setting [8]) it was 53%; in assay [1] (at 50.0 µM), 85% (active); in assay [2] (setting [7]), -15%; in assay [2] (setting [8]), 61%; in assay [2] (at 50.0 µM), 76.7% (active). For the same molecule, the growth inhibition was 6% in assay [3] (setting [7]); 82% (active) in assay [3] (setting [8]); 90.4% (active) in assay [3] (at 50.0 µM); 7% in assay [4] (setting [7]); 50% in assay [4] (setting [8]); 72.3% (active) in assay [4] (at 50.0 µM). In addition, the growth inhibition in assay [5] (setting [7]) was 11%; in assay [5] (setting [8]) it was 46%; in assay [5] (at 50.0 µM), 89.2% (active); in assay [6] (setting [7]) it was 3%; in assay [6] (setting [8]), 76% (active); in assay [6] (at 50.0 µM), 85.1% (active).

Take `C#CC(=O)OCC#CCOC(=O)C#C`: the growth inhibition was 3% in assay [1] (setting [7]); 77% (active) in assay [1] (setting [8]); 97.5% (active) in assay [1] (at 50.0 µM); 0% in assay [2] (setting [7]); 95% (active) in assay [2] (setting [8]); 98.5% (active) in assay [2] (at 50.0 µM). For the same molecule, the growth inhibition was -9% in assay [3] (setting [7]); 83% (active) in assay [3] (setting [8]); 78.2% (active) in assay [3] (at 50.0 µM); -7% in assay [4] (setting [7]); 15% in assay [4] (setting [8]); 49.2% in assay [4] (at 50.0 µM). The growth inhibition was 1% in assay [5] (setting [7]); 76% (active) in assay [5] (setting [8]); 92.2% (active) in assay [5] (at 50.0 µM); 5% in assay [6] (setting [7]); 96% (active) in assay [6] (setting [8]); 96% (active) in assay [6] (at 50.0 µM).
